According to PubChem BioAssay AID623911 (Vanderbilt High Throughput Screening Facility, 2012):
Among all 2,100 compounds or so, about 770 (37%) were called active. The list shows a part of the results. Values without a mark were called inactive.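 The calls were made as follows: active = by-eye trace score of 1 for enhancers or -1 for inhibitors, so actives lie on both sides (some results past the limit were not filed as active); inactive = score 0, or 3 fluorescent, or 4 baseline rise.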

biological target: G protein-activated inward rectifier potassium channel 2 (Homo sapiens) + G protein-activated inward rectifier potassium channel 1 (Homo sapiens) (UniProt P48051+P48549); experiment: GIRK1/2 thallium flux modulators, retest, confirmation, cell-based, HEK293 rmGlu8/hGIRK1/2, FluoZin-2 (AID 623911); details: HEK293 rmGlu8/hGIRK1/2, thallium flux FluoZin-2; actives lie on both sides; glutamate co-added at its EC20 level
Sequence (P48051 whole entry, looked up): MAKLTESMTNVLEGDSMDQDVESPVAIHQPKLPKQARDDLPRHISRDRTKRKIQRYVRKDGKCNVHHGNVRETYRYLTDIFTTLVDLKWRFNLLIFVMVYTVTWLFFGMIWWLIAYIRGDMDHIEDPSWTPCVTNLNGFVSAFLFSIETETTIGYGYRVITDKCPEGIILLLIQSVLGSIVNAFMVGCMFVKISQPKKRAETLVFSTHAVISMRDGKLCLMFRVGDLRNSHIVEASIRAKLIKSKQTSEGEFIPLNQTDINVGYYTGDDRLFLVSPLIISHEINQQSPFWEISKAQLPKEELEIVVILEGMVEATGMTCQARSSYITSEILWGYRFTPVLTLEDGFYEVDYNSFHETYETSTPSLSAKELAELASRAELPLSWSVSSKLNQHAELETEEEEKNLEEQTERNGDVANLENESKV
Sequence (P48549 whole entry, looked up): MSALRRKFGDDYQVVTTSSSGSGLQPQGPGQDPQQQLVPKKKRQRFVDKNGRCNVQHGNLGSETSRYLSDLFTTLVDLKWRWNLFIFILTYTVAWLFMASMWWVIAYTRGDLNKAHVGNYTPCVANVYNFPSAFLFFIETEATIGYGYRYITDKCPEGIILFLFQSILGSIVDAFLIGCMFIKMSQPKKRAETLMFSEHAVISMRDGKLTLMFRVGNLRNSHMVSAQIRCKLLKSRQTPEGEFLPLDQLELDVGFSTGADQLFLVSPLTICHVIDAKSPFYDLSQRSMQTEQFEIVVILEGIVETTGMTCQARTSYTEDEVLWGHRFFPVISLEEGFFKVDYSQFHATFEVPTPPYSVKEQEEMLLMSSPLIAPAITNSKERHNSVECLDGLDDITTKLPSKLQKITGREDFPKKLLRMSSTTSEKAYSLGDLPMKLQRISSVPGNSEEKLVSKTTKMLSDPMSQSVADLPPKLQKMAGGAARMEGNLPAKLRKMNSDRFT

| Structure (SMILES) | manual score |
| --- | --- |
| COc1cc(Cl)cc2c1Sc1ccccc1/C2=C/CCN(C)C | -1 (active) |
| CCC1(c2ccc(Cl)cc2)NC(=S)N(c2ccccc2)N1 (centres undefined) | 1 (active) |
| COc1ccc(-c2nnc(NC(=O)c3ccc(S(=O)(=O)N4CCCc5ccccc54)cc3)o2)cc1 | 0 |
| Cn1cccc1-c1nc2ccc(NC(=O)c3cccs3)cc2[nH]1 | 0 |
| CCOC(=O)C(C)Sc1nnc(-c2c[nH]c3ccccc23)n1C (centres undefined) | -0.5 |
| Cc1[nH]n(-c2ccccc2)c(=O)c1/C=N/c1ccccn1 | 0 |
| CC(C)(C)C1CCC2(CC1)Nc1cccc3cccc(c13)N2 | 0 |
| C=CCOc1ccc(/C(O)=C2/C(=O)C(=O)N(CCCN3CCOCC3)C2c2ccccc2)cc1 (centres undefined) | 0 |
| CN(C(=O)c1cccnc1)c1nnc(-c2cnccn2)s1 | 0 |
| COc1cccc(NC(=O)Cn2nnc(C(=O)Nc3ccccc3)c2N)c1 | 1 (active) |
| CC1Oc2ccccc2C=C1/C=N/NC(=O)c1ccccc1 (centres undefined) | 0 |
| CCOC(=O)C1=C(c2ccccc2)NC(SC)=C(C#N)C1c1ccco1 (centres undefined) | 0 |
| O=C1CC(N2CCN(c3nc4ccccc4s3)CC2)C(=O)N1c1ccc(F)cc1 (centres undefined) | 0 |
| C=C(C)CNC(=S)Nc1cccc2cnccc12 | 0 |
| CCn1nc(C(=O)OCC(=O)c2c[nH]c3ccccc23)c2ccccc2c1=O | 0 |
| COC(=O)COc1ccc(S(=O)(=O)Nc2ccccc2C(=O)OC)cc1 | 0 |
| CCOCc1c(C(=O)OCC(=O)Nc2ccc(C)c(S(=O)(=O)N(C)C)c2)oc2ccccc12 | 1 (active) |
| O=C(CSc1nnc(-c2cccnc2)o1)OC1CCCCC1 | 0 |
| S=c1[nH]nc(-c2ccc(Br)o2)n1Cc1ccccc1 | 1 (active) |
| O=C(COC(=O)C1CC(=O)N(Cc2ccccc2)C1)Nc1ccc2c(c1)OCO2 (centres undefined) | 0 |
| Cc1csc(NC(=O)C(Cc2ccccc2)n2cccc2)n1 (centres undefined) | 0 |
| CCc1cccc(NC(=O)NC2CCCCC2)c1 | 0.5 |
| Cc1ccc(S(=O)(=O)n2cnc3cc([N+](=O)[O-])ccc32)cc1C | 0 |
| CCOC(=O)c1c(NC(=S)Nc2ccccc2)sc2c1CCCCC2 | 0 |
| CCOC(=O)Cn1c(=N)n(CCOc2cccc(C)c2)c2ccccc21 | -1 (active) |
| O=C(C[n+]1cc(-c2ccccc2)n2c1CCC2)OCc1ccccc1 | 0 |

| Structure (SMILES) | manual score |
| --- | --- |
| Oc1c(N=Nc2ccccn2)ccc2ccccc12 | 1 (active) |
| CC1CCCC(NC(=S)NC(=O)c2ccccc2Br)C1C (centres undefined) | 0 |
| S=C1NC2=C(CCCC2)C2(CCCCC2)N1 | 0 |
| COc1ccc(CC(=O)Nc2cc(=O)n(C)c(=O)n2C)cc1 | 0 |
| c1cn(C23CC4CC(CC(C4)C2)C3)cn1 | -1 (active) |
| COC(=O)c1c(NC(=S)Nc2ccc(F)cc2[N+](=O)[O-])sc2c1CCCCC2 | 0 |
| CCCCCNC(=O)c1ccc2c(=O)[nH]c3c(C(=O)NCC4CCCO4)sc(=S)n3c2c1 (centres undefined) | 0 |
| CCCN(CCC)C(=S)NC(=O)c1ccc(-c2ccccc2)cc1 | 1 (active) |
| O=C(Nc1nnc(-c2ccc(Cl)cc2)o1)c1cccc(N2C(=O)CCC2=O)c1 | -1 (active) |
| COc1cc2cnncc2cc1OC | 0 |
| CCCCn1c(-c2csc3c2CCCC3)n[nH]c1=S | -0.5 |
| O=C(COc1ccccc1)NNC(=S)NC(=O)c1ccc(Cl)cc1Cl | 1 (active) |
| Oc1[nH]c2ccccc2c1N=Nc1nc2ccccc2s1 | 1 (active) |
| COc1cc(/C=C(/C#N)c2ccc(F)cc2)ccc1OCc1ccc(C(=O)O)o1 | 0 |
| CN(C)CCNc1ncnc2c1cnn2-c1ccc(Cl)cc1 | 0 |
| Cc1ccc(C(=O)NNc2nc3ccccc3nc2C(F)(F)F)cc1 | 1 (active) |
| Cc1ccc(C)c(-n2nnnc2SCC(=O)Nc2cccc(-c3nnc4n3CCCCC4)c2)c1 | 3 |
| O=C(Nc1nnc(-c2ccc3c(c2)CCCC3)o1)c1ccccc1Cl | 1 (active) |
| O=C(NC(=S)N1CCN(c2ccc(F)cc2)CC1)C12CC3CC(CC(C3)C1)C2 | 0 |
| COc1ccc2occ(C(=O)c3ccc(N=C(C)N(C)C)cc3)c2c1 | -1 (active) |
| CC1CCCN(Cc2cccc(Oc3ccccc3)c2)C1 (centres undefined) | 0.5 |
| COc1cccc2sc(Nc3nnc(-c4cccs4)o3)nc12 | 1 (active) |
| CC12CN(Cc3ccccc3)CC(C)(CN(Cc3ccccc3)C1)C2=NO | -1 (active) |
| COCCNC(=O)CCCCCn1c(=S)[nH]c2ccccc2c1=O | 0 |
| S=C(Nc1ccc(Cl)cc1)c1nc2ccccc2[nH]1 | 1 (active) |
| CCOC(=O)N1CCN(C(=O)c2oc3ccc(S(=O)(=O)N4CC(C)CC(C)C4)cc3c2C)CC1 (centres undefined) | -1 (active) |

| Structure (SMILES) | manual score |
| --- | --- |
| Oc1c(Cl)cc(Cl)c2c1NCCC2 | 0 |
| CC(C)(C)c1ccc(OCCON2C(=O)CCC2=O)c(Cl)c1 | 0 |
| FC(F)(F)c1ccc2nnc(-c3c(Cl)cccc3Cl)n2c1 | 0 |
| Cc1c(C(=O)NC(=S)Nc2ccccc2N2CCCC2)cccc1[N+](=O)[O-] | 0 |
| Fc1ccccc1CNC(=S)Nc1ccc(Cl)cc1 | 1 (active) |
| COc1ccc(C(=O)NC(=S)NNC(=O)CCc2ccccc2)cc1 | 1 (active) |
| O=C(Oc1ccccc1)c1cccc(COC(=O)c2cnccn2)c1 | 0 |
| S=C(NCc1ccc(Cl)cc1Cl)Nc1ccccc1 | 1 (active) |
| C=C(C)C1CC=C(C)/C(=N/NC(=O)c2ccc(NC(=O)CCC)cc2)C1 (centres undefined) | 0 |
| C=CCN(CC=C)C(=S)NC(=O)c1ccc(OC)c(Br)c1 | 1 (active) |
| CCOC(=O)C1=C(C)OC(N)=C(C#N)C1c1cncc(-c2ccc(F)cc2)c1 (centres undefined) | -0.5 |
| Cc1ccc(C(=O)CC(=O)COc2ccc(Cl)cc2)cc1 | 0 |
| CCN(C#N)c1nc(NC(C)C)nc(NC(C)C)n1 | 0 |
| CCn1c(=S)[nH]c2cc(C(=O)OC)ccc2c1=O | 0.5 |
| C/C(CC(O)c1ccc2ccccc2n1)=N/O (centres undefined) | 0 |
| CCCCn1c(N)c(C(=S)NC(=O)CC(C)(C)C)c(=O)n(C)c1=O | 1 (active) |
| CC(=O)c1cccc(NC(=S)NC(=O)c2cccc(C)c2)c1 | 0 |
| NS(=O)(=O)c1ccc(NC(=O)C2COc3ccccc3O2)cc1 (centres undefined) | 0 |
| CCc1cc2c(=O)n(CC)c(SC(C)C(=O)Nc3c(C)n(C)n(-c4ccccc4)c3=O)nc2s1 (centres undefined) | 0 |
| CCc1cc(-c2n[nH]c(=S)n2C(C)c2ccccc2)cs1 (centres undefined) | -0.5 |
| CCN=c1scc(-c2ccco2)n1/N=C/c1ccc(O)cc1 | 0 |
| CCn1c(SCC(=O)Nc2oc(-c3ccccc3)c(-c3ccccc3)c2C#N)nnc1-c1ccco1 | 0 |
| O=c1c2ccccc2c(C=NCc2ccccn2)c(O)n1-c1ccccc1 | 0 |
| COc1cccc(N(CC(=O)Nc2cccc(C(C)=O)c2)S(C)(=O)=O)c1 | 0 |
| COc1ccccc1N1CCN(Cc2cc(Br)c(O)c3ncccc23)CC1 | 0.5 |
| O=C(NC(=S)Nc1ccccc1)c1cc(-c2ccccc2)nc2ccccc12 | 0 |

| Structure (SMILES) | manual score |
| --- | --- |
| Cc1nc(C)c(C(=O)Nc2ccc(Oc3ccccc3)cc2)o1 | 1 (active) |
| COc1cccc(N(CC(=O)NCc2cccnc2)S(C)(=O)=O)c1 | 0 |
| CCOC(=O)c1c(C)n(C)c2ccc(O)c(CN3CCC(C)CC3)c12 | -1 (active) |
| CC1CCN(c2ccc(NC(=S)NC(=O)c3ccco3)cc2)CC1 | 0 |
| CCOC(=O)c1ccccc1NC(=O)CSc1nnc(Cc2cccn2C)n1-c1ccc(F)cc1 | -1 (active) |
| N#CC1=C(N)Oc2n[nH]c(-c3cccs3)c2C1c1ccco1 (centres undefined) | 3 |
| CCOC(=O)c1ccc(NC(=O)N2CCN(Cc3cccc(F)c3)CC2)cc1 | -1 (active) |
| C/C(=N\NC(=O)c1ccccc1O)c1ccc(Br)s1 | 0.5 |
| CCOC(=O)N1CCN(c2c(F)cc3[nH]c(=S)[nH]c3c2Br)CC1 | -1 (active) |
| N=c1c2c(-c3ccccc3)c(-c3ccccc3)n(Cc3ccccc3)c2ncn1CCCO | -1 (active) |
| CCCOc1cccc(C(=O)NC(=S)Nc2cccc(C(F)(F)F)c2)c1 | 0 |
| CCNC(=S)N/N=C1\CCCCc2ccccc21 | 4 |
| SC(COCc1ccccc1)CN1CCN(Cc2ccc3c(c2)OCO3)CC1 (centres undefined) | -0.5 |
| CCOc1ccc(Nc2ncnc(N)n2)cc1 | 1.5 |
| COc1ccccc1C(=O)NNC(=S)NC(=O)c1ccco1 | 1 (active) |
| O=C(NC(Nc1nc2ccc([N+](=O)[O-])cc2s1)(C(F)(F)F)C(F)(F)F)c1ccccc1 | 1 (active) |
| CC(Nc1nc(N2CCCCC2)nc2ccccc12)c1ccccc1 (centres undefined) | -1 (active) |
| CC(=O)C1=C(C)NC(SCc2ccc(C#N)cc2)=C(C#N)C1c1ccco1 (centres undefined) | -1 (active) |
| FC(F)Oc1ccccc1NC(=S)Nc1cccc(Cl)c1Cl | 1 (active) |
| O=C(CCc1nc(-c2ccccc2F)no1)NCCN1CCN(Cc2ccccc2)CC1 | 0 |
| Cc1ccc(NC(=O)C(c2ccccc2)C2CCCC2)cc1 (centres undefined) | 0 |
| CCOC(=O)c1cc2n(c1N)-c1ccccc1C2=O | 3 |
| O=C(NC(=S)Nc1ccc(N2CCCCC2)cc1)c1cccs1 | 1 (active) |
| Cc1occc1C(=O)Nc1cccc(C(F)(F)F)c1 | 0 |
| CCCCOc1ccc(C(=O)NNC(=S)NC(=O)CC)cc1 | 1 (active) |
| CCOC(=O)c1c(NS(=O)(=O)c2cccc(OC)c2)sc2c1CCC2 | 1 (active) |
